Laboratory results as given in PMC11024108.

target: Septin-5 (UniProt Q9Z2Q6); assay: cross-link between two proteins; cross-linking mass spectrometry
Sequence (Q9Z2Q6 whole entry): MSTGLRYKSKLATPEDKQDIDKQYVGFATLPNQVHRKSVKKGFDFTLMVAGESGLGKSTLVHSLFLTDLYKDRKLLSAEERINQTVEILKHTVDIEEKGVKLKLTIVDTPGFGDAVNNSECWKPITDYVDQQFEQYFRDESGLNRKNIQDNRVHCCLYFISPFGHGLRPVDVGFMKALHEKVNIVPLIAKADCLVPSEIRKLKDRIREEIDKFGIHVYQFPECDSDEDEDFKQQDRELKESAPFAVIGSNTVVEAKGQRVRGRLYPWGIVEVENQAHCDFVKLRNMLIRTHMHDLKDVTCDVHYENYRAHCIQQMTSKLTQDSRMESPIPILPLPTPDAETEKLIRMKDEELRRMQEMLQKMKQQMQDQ

Substance	listed as a hit
Septin-6, Q9R1T4	yes
Septin-4, P28661	yes
Septin-8, Q8CHH9	yes
Septin-11, Q8C1B7	yes
